{"source": "PubChem BioAssay (NCI)", "note": "The panel holds about 79,000 compounds, 15% with a hit somewhere; the sample as a whole holds those more often. Unmarked numbers belong to inactive results. Activity calls are given as the source filed them. Cut-off read from the data, not from the text of the source: active = growth inhibition above about 70%; inactive = the rest.", "data": [{"assay": "NCI Yeast Anticancer Drug Screen. Data for the mlh1 strain (AID 171);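 note: 0% = growth of vehicle-treated control cultures of the same strain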", "settings": "S. cerevisiae mlh1 strain growth inhibition; at 3.7 µM; stronger effect = higher value", "summary_of_the_method": "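Growth of the mutant yeast strain after compound exposure, expressed as inhibition relative to vehicle-only controls.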", "values": [{"smiles": "CN(C)c1ccc(C2CC(C)(O)Oc3cc4c(cc32)OCO4)cc1", "note": "(configuration not stated)", "growth inhibition": "0%"}, {"smiles": "O=P(NC1CCCCC1)(OCc1ccccc1)OCc1ccccc1", "growth inhibition": "0%"}, {"smiles": "C[Si](C)(C)/C=C/CCNC(C#N)c1ccccc1", "note": "(configuration not stated)", "growth inhibition": "-5%"}, {"smiles": "CCOc1ccc(NC(=O)C2=C(C)NC(C)=C(C(=O)Nc3ccc(OCC)cc3)C2c2cccc([N+](=O)[O-])c2)cc1", "growth inhibition": "-1%"}, {"smiles": "CN(C)CCOC1(Cc2ccc(F)cc2)CCC(C(C)(C)C)CC1", "note": "(configuration not stated)", "growth inhibition": "7%"}, {"smiles": "CC1(C)CC(=O)C(/C=N/c2nc(-c3ccccc3)cs2)=C(O)C1", "growth inhibition": "3%"}, {"smiles": "CC(=O)Nc1ccc2c(c1)Cc1cc(N=C3C=CC(=O)O3)ccc1-2", "growth inhibition": "25%"}, {"smiles": "O=C1C=C(Cl)C(=O)C(c2ccc(Cl)cc2)=C1", "growth inhibition": "61%"}, {"smiles": "CNCCCNc1c2ccccc2nc2cccc([N+](=O)[O-])c12", "growth inhibition": "42%"}, {"smiles": "CCCCCCCCCCCC(O)S(=O)(=O)O", "note": "(configuration not stated)", "growth inhibition": "0%"}, {"smiles": "CC(C)OC(=O)c1ccc(CCc2cc(O)c(Br)cc2O)cc1", "growth inhibition": "70% (active)"}, {"smiles": "CCc1cc(O)c(Cl)c(C)c1Cl", "growth inhibition": "5%"}, {"smiles": "C(=Nc1ccc(-c2cc(-c3ccccc3)nc3ccc4ccccc4c23)cc1)c1ccccc1", "growth inhibition": "17%"}, {"smiles": "CSc1nc(C)c(CCOC(C)=O)c(N=P(c2ccccc2)(c2ccccc2)c2ccccc2)n1", "growth inhibition": "5%"}, {"smiles": "CS(=O)(=O)SCc1ccc([N+](=O)[O-])cc1", "growth inhibition": "14%"}, {"smiles": "COC1=C(OC)C(=O)C(Sc2ccc3ccccc3c2)=CC1=O", "growth inhibition": "-38%"}, {"smiles": "COc1nc2c(c(=O)n1C)N=C(c1ccccc1)[C@H](C(CC(=O)c1ccccc1)c1ccccc1)C(c1ccccc1)N2", "note": "(some centres not stated)", "growth inhibition": "-38%"}]}]}
